# Experimental data as given in the supplement of paper PMC6897291.
# Assays:
# [1] = test system: U-2932; assay: growth inhibition by drug alone (1 - RLU/untreated control) (fraction); higher = stronger inhibition; settings: 177Lu-lilotomab satetraxetan 0 ug/ml
# Outline: (§1)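 Growth inhibition was calculated from RealTime-Glo RLU against untreated no-drug wells. Values equal 1 − RLU/mean of 48 untreated no-drug wells per plate, read daily from day 3 after 1 h at 37°C. RIVA and U-2932 cells, with or without 18 h pretreatment by a radiolabelled anti-CD37 antibody conjugate (~600 MBq/mg; 0.5 µg/ml RIVA, 1 µg/ml U-2932), were washed and plated at 3,000 cells/well on compound-printed plates at 10/100 nM (RIVA) or 10/1,000 nM (U-2932).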
# [2] = test system: RIVA; assay: as above; settings: 177Lu-lilotomab satetraxetan 0 ug/ml
# Outline: as §1
# [3] = test system: U-2932; assay: growth inhibition by drug plus 177Lu-lilotomab satetraxetan (1 - RLU/untreated control) (fraction); higher = stronger inhibition; settings: 177Lu-lilotomab satetraxetan 1 ug/ml
# Outline: as §1
# [4] = test system: RIVA; assay: as above; settings: 177Lu-lilotomab satetraxetan 0.5 ug/ml
# Outline: as §1
Structure (SMILES),"growth inhibition by drug alone ([1]; 10 nM, time (day): 3)","growth inhibition by drug alone ([1]; 10 nM, time (day): 4)","growth inhibition by drug alone ([1]; 10 nM, time (day): 5)","growth inhibition by drug alone ([1]; 10 nM, time (day): 6)","growth inhibition by drug alone ([1]; 1000 nM, time (day): 3)","growth inhibition by drug alone ([1]; 1000 nM, time (day): 4)","growth inhibition by drug alone ([1]; 1000 nM, time (day): 5)","growth inhibition by drug alone ([1]; 1000 nM, time (day): 6)","growth inhibition by drug alone ([2]; 10 nM, time (day): 3)","growth inhibition by drug alone ([2]; 10 nM, time (day): 4)","growth inhibition by drug alone ([2]; 10 nM, time (day): 5)","growth inhibition by drug alone ([2]; 10 nM, time (day): 6)","growth inhibition by drug alone ([2]; 100 nM, time (day): 3)","growth inhibition by drug alone ([2]; 100 nM, time (day): 4)","growth inhibition by drug alone ([2]; 100 nM, time (day): 5)","growth inhibition by drug alone ([2]; 100 nM, time (day): 6)","growth inhibition by drug plus 177Lu-lilotomab satetraxetan ([3]; 10 nM, time (day): 3)","growth inhibition by drug plus 177Lu-lilotomab satetraxetan ([3]; 10 nM, time (day): 4)","growth inhibition by drug plus 177Lu-lilotomab satetraxetan ([3]; 10 nM, time (day): 5)","growth inhibition by drug plus 177Lu-lilotomab satetraxetan ([3]; 10 nM, time (day): 6)","growth inhibition by drug plus 177Lu-lilotomab satetraxetan ([3]; 1000 nM, time (day): 3)","growth inhibition by drug plus 177Lu-lilotomab satetraxetan ([3]; 1000 nM, time (day): 4)","growth inhibition by drug plus 177Lu-lilotomab satetraxetan ([3]; 1000 nM, time (day): 5)","growth inhibition by drug plus 177Lu-lilotomab satetraxetan ([3]; 1000 nM, time (day): 6)","growth inhibition by drug plus 177Lu-lilotomab satetraxetan ([4]; 10 nM, time (day): 3)","growth inhibition by drug plus 177Lu-lilotomab satetraxetan ([4]; 10 nM, time (day): 4)","growth inhibition by drug plus 177Lu-lilotomab satetraxetan ([4]; 10 nM, time (day): 5)","growth inhibition by drug plus 177Lu-lilotomab satetraxetan ([4]; 10 nM, time (day): 6)","growth inhibition by drug plus 177Lu-lilotomab satetraxetan ([4]; 100 nM, time (day): 3)","growth inhibition by drug plus 177Lu-lilotomab satetraxetan ([4]; 100 nM, time (day): 4)","growth inhibition by drug plus 177Lu-lilotomab satetraxetan ([4]; 100 nM, time (day): 5)","growth inhibition by drug plus 177Lu-lilotomab satetraxetan ([4]; 100 nM, time (day): 6)"
Cn1cc(-c2ccc3nnc(Sc4ccc5ncccc5c4)n3n2)cn1,0.0784,0.0569,-0.0234,-0.0672,0.09,0.0464,-0.0633,-0.0059,0.0128,0.0644,0.0167,-0.227,-0.0367,0.0223,0.00017,-0.0611,0.0469,0.105,0.177,0.212,0.0614,0.085,0.142,0.222,0.61,0.637,0.638,0.635,0.458,0.538,0.561,0.584
CC[C@@H]1/C=C(\C)C[C@H](C)C[C@H](OC)[C@H]2O[C@@](O)(C(=O)C(=O)N3CCCC[C@H]3C(=O)O[C@H](/C(C)=C/[C@@H]3CC[C@H](Cl)[C@H](OC)C3)[C@H](C)[C@@H](O)CC1=O)[C@H](C)C[C@@H]2OC [Pimecrolimus],0.214,0.249,0.272,0.287,0.139,0.29,0.361,0.431,0.339,0.267,0.276,0.279,0.691,0.549,0.534,0.477,0.198,0.242,0.304,0.352,0.12,0.321,0.373,0.447,0.545,0.621,0.662,0.701,0.634,0.675,0.716,0.743
O=C(O)C(Cc1c[nH]c2ccccc12)N1C(=O)c2ccccc2C1=O (stereo unspecified),0.0147,0.0153,-0.0484,-0.236,-0.0782,-0.0484,-0.0679,-0.115,-0.0918,-0.166,-0.249,-0.485,-0.231,-0.283,-0.253,-0.339,-0.0896,-0.0477,-0.032,0.0338,-0.157,-0.0639,-0.0646,-0.0481,0.311,0.457,0.475,0.497,0.275,0.394,0.397,0.381
